Assay results taken from PubChem BioAssay (NCI).
This is part of a sample that, as a whole, favours compounds with a hit. Of some 79,000 tested, about 15% had one in any assay. Unmarked numbers belong to inactive results. Calls of active or inactive are those of the source. No stated cut-off is given here; in the data, active means growth inhibition above about 70%; inactive means the rest. Where a SMILES comes first, the peptide text is derived from it. [ ]: non-standard residue; d: D form. The star is where a group is joined. Phe(4-NO2) = N[CH](Cc1ccc([N+](=O)[O-])cc1)C(=O)O; Boc = CC(C)(C)OC(=O)*; OtBu = CC(C)(C)O*

What was measured:
[1] = NCI Yeast Anticancer Drug Screen. Data for the rad50 strain (AID 155);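 further: 0% = growth of vehicle-only cultures of the same strain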; details: S. cerevisiae rad50 strain growth inhibition; at 50.0 µM; stronger effect = higher value
How it was run: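 Genetically altered yeast (DNA repair pathway); compound treatment; growth inhibition vs vehicle ctrl.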

[2] = NCI Yeast Anticancer Drug Screen. Data for the mec2-1 strain (AID 157); details: S. cerevisiae mec2-1 strain, at 50.0 µM, stronger effect = higher value
How it was run: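 Vehicle-treated cultures served as reference for growth inhibition of compound-exposed mec2-1 yeast.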

[3] = NCI Yeast Anticancer Drug Screen. Data for the sgs1 mgt1 strain (AID 161);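 further: 0% = growth of cultures given vehicle only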; details: S. cerevisiae sgs1 mgt1 strain, at 50.0 µM, stronger effect = higher value
How it was run: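 Read-out: growth inhibition vs vehicle controls. Cells: mutant yeast strain deficient in DNA damage repair.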

[4] = NCI Yeast Anticancer Drug Screen. Data for the cln2 rad14 strain (AID 165);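 further: 0% = growth equal to vehicle treated cultures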; details: S. cerevisiae cln2 rad14 strain, at 50.0 µM, stronger effect = higher value
How it was run: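 Each compound was tested on cln2 rad14 yeast. Inhibition of growth was calculated against vehicle-exposed controls.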

[5] = NCI Yeast Anticancer Drug Screen. Data for the bub3 strain (AID 167); details: S. cerevisiae bub3 mutant strain, at 50.0 µM, stronger effect = higher value
How it was run: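 Yeast carrying a defined mutation is treated with each compound, and growth is compared with that of vehicle-exposed cells to give inhibition.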

[6] = NCI Yeast Anticancer Drug Screen. Data for the mlh1 rad18 strain (AID 175); details: S. cerevisiae mlh1 rad18 strain growth inhibition; at 50.0 µM; stronger effect = higher value
How it was run: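 Vehicle-treated cultures served as the reference for growth inhibition in a yeast strain carrying DNA damage repair alterations exposed to each compound.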

SMILES | growth inhibition [1] | growth inhibition [2] | growth inhibition [3] | growth inhibition [4] [%] | growth inhibition [5] | growth inhibition [6] [%]
CCOc1ccc(/C=C\C(=O)O)cc1 | -1.9% | -19.6% | 8.5% | -5.75 | 1.25% | 1.55
CC1(C)CC(C)(C)[P+]1(C)c1ccccc1 | -0.35% | 16.4% | 12.8% | -3.45 | 15.6% | 10.1
Cc1cc2c(c(C(N)=O)c1C)-c1cccc(Cl)c1C2=O | 13.1% | 12.2% | 9.7% | 11 | 1.35% | -1.3
CC(O)c1ccc2c(c1)Nc1ccccc1S2 (stereo unspecified) | -6.95% | -21.9% | -16.4% | -7.05 | -24.4% | -11
O=C(/C=C/c1ccccc1)Cc1nc2nnc(NC(=O)Nc3ccc(Cl)cc3)n2[nH]c1=O | -9.15% | 1.85% | 1.5% | -8.05 | 6.15% | 4.65
CN(C)CC1CC=CCC1CN(C)C (stereo unspecified) | -19.8% | 0% | -5.6% | -15.7 | 6.85% | -8.7
CC#CCOC(=O)c1ccccc1OC(C)=O | 27.8% | -1.75% | 23.9% | 9.7 | 26.9% | 19.1
N#C/C(=C/c1cccnc1)C(=O)c1ccccc1 | -6.1% | -18.9% | 1.3% | 12.6 | -22.6% | 7.15
CCC(C(=O)O)c1ccc(OCc2ccccc2)cc1 (stereo unspecified) | 15.7% | 2% | -10.2% | 18.7 | 8.05% | -2.95
CSc1ncc(C=O)n1Cc1ccccc1 | -4.35% | 6.7% | 0.3% | -34.5 | 2.15% | 5.6
CC(NN(C)C(=S)Nc1ccccc1)c1ccccn1 (stereo unspecified) | -6.7% | -7.15% | -9.15% | -10.8 | -4.75% | -0.1
O=C([O-])c1ccc2c(c1)-c1nc-2nc2[n-]c(nc3nc(nc4[n-]c(n1)c1ccc(C(=O)[O-])cc41)-c1ccc(C(=O)[O-])cc1-3)c1ccc(C(=O)[O-])cc21.[Gd+3].[K+] | -12.8% | -11.1% | -11.8% | 23.6 | 18% | -12.1
CC(CCc1ccccc1)N(C)C(=O)CNC(=O)CN1C(=O)c2ccccc2C1=O (stereo unspecified) | -18.9% | 1.35% | 6.85% | -1.25 | -15.1% | -6.9
O=C(/C=C/c1cccs1)c1ccc(C(=O)/C=C/c2cccs2)cc1 | -32.6% | -46.4% | -18% | 11.2 | -3.5% | -31.9
Nc1ccccc1SC1CC(=O)N(c2ccc(I)cc2)C1=O (stereo unspecified) | -6.8% | -15.7% | -7.5% | 13.8 | 9.55% | 2.35
ClCCCN1CCN(CCCCl)CC1 | 80.2% (active) | 70% (active) | 85% (active) | 62.1 | 80.5% (active) | 7.75
COc1cc(Cc2cc(OC)c(OC)c(OC)c2)ccc1O | -23.4% | -8.5% | -8.5% | -2.6 | 19.1% | 9.5
COc1ccc(NC(=S)c2ccoc2C)cc1CC(=O)OC(C)C | 17.4% | 18.4% | 48.5% | 13.2 | 37.9% | -18.7
O=CC(O)C(O)C(O)C(O)COC(=S)OCC(O)C(O)C(O)C(O)C=O (stereo unspecified) (tested in a mixture with another compound) | -4.35% | -10.1% | -2.85% | -3.1 | 6.05% | -4.25
CCCCC1SC(N)=NC1=O (stereo unspecified) | 14.9% | -2.35% | 12.5% | 53.2 | 3.9% | -17.7
C=C1C(=O)O[C@@H]2[C@H]1CC[C@H](C)[C@]1(O)CCC(=O)[C@@]21C | -5.3% | -13.6% | 14.2% | 7.85 | -4.75% | 3

SMILES | growth inhibition [1] | growth inhibition [2] | growth inhibition [3] | growth inhibition [4] [%] | growth inhibition [5] | growth inhibition [6] [%]
COc1cc2nccnc2c(N)c1OC | 14.6% | 7.65% | 7.75% | -1.7 | -0.95% | 19.9
CCNc1nc2c(=O)n(C)c(=O)n(C)c2s1 | -31% | -26.2% | -4.05% | -6.2 | -10.6% | -5.65
CC(NC(=O)CCl)c1ccccc1 (stereo unspecified) | 23.7% | -12.2% | -12.9% | 14.4 | 4.25% | 36.4
CC(C(=O)C(=O)Nc1ccc(Cl)cc1)C(=O)c1ccc(Cl)cc1 (stereo unspecified) | 1.25% | -7.15% | -2.85% | -14.9 | 5.15% | -17.3
Cc1c2sc3ccccc3[nH]c2nc2[nH]c3ccccc3sc12 | -24.9% | -10.7% | -25.1% | 2.35 | 11% | 0.95
CC(=O)c1ccc(N=C2C(=O)Nc3ccccc32)cc1 | 28.9% | 15.8% | 10.4% | 19.8 | 9% | 25.8
N=C(N)N1CCc2ccccc2C1 | -5.55% | 7.3% | -2% | -3.35 | -28.9% | 2.65
NCC(O)c1cc(I)c(Oc2ccc(O)cc2)c(I)c1 (stereo unspecified) | 7.65% | -19.8% | -22.6% | 12.3 | -1.35% | -11.5
Nc1nnc2nc(CC(=O)Cc3ccccc3)c(CC(=O)Cc3ccccc3)nn12 | 0.3% | -5.55% | 11.2% | -17.9 | 10.7% | 9.35
CCCC(O)C(C)C(C)O (stereo unspecified) | -28.5% | -16.1% | -17.4% | 25.1 | -2.15% | -8.75
O=C(Nc1ccccc1)OCC(CN1CCCCC1)OC(=O)Nc1ccccc1 (stereo unspecified) | -35.7% | -38% | -13.8% | 5.55 | -23.8% | -37.1
Cc1ccc2cccc([N+](=O)[O-])c2n1 | 15.8% | -23.5% | 3.75% | 27.4 | 1.2% | 14.3
Nc1ccc(-c2nc3ccc(N)cc3[nH]2)cc1 | -17.1% | -17.9% | -18.1% | 6.45 | -4% | -18.2
CSc1ccc(NC(=O)Oc2ccc(NC(C)=O)cc2)cc1 | 8.55% | -0.95% | 6.05% | 14.4 | 22.8% | 4.45
O=C(NC(=O)c1ccc(F)c(Cl)c1)NC1CC1 | 6.3% | -1.15% | 12% | 14.2 | 9.25% | 5.3
CC(=O)NC(CCC(=O)OC(C)(C)C)C(=O)NC(CCC(=O)OC(C)(C)C)C(=O)NC(Cc1ccc([N+](=O)[O-])cc1)C(=O)NC(CCCCNC(=O)OC(C)(C)C)C(=O)NC(CCCCNC(=O)OC(C)(C)C)C(=O)NCC(=O)O (stereo unspecified) (Ac-E(OtBu)E(OtBu)[Phe(4-NO2)]K(Boc)K(Boc)G-OH; configuration not given here) | -31.4% | -19.4% | -22.6% | 13.4 | -8.2% | -27.3
CC(=O)OCC(OC(C)=O)C(OC1OC(COC(C)=O)C(OC(C)=O)C(OC(C)=O)C1OC(C)=O)C(OC(C)=O)c1cnn(-c2ccccc2)n1 (stereo unspecified) | -10.7% | -0.1% | -8.15% | -19.4 | -2.65% | -5.75
O=c1[nH]c(=O)n(C2OC(CO)C(O)C2O)cc1I (stereo unspecified) | -10.2% | -9.95% | -6.9% | 15.2 | 5.6% | -13.8
CCCN=C(C)C(C)=NCCC | -18.7% | -15.1% | -15.1% | -11 | -19.4% | -11.3
CC(=O)NC1=NN(C(C)=O)C(C)(c2ccccc2)S1=O (stereo unspecified) | 9.65% | -1.25% | 3.7% | 10 | -3.95% | 14.7
